The record followed here is PubChem BioAssay (NCATS).

Assay [1] concerns the target Lysosomal acid glucosylceramidase (Homo sapiens) (UniProt P04062). Description: Glucocerebrosidase-p2 (AID 348; in the data active means potency below about 10 µM; further: potency means the concentration at half of the fitted maximal effect). As to conditions: purified GBA, blue fluorogenic substrate, 40 min. In outline:
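Normal human glucocerebrosidase (0.2 nM) with blue fluorogenic substrate (80 uM final) in citrate/phosphate pH 5.9 with 10mM sodium taurocholate, 0.01% tween-20; 40 min RT, NaOH/glycine stop; fluorescence Ex 365/Em 440; AC50 from a titration from 0.6 nM upwards.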

Assay [2] deals with Cytochrome P450 1A2 (Homo sapiens) (UniProt P05177). Description: p450-cyp1a2 (AID 410; calls by dose curve; further: potency means the concentration at half of the fitted maximal effect;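 on activity change, negative = inhibition: -100% = full effect of reference inhibitor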). Summed up:
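O-Demethylation of luciferin 6' methyl ether by human CYP1A2 is monitored as luciferase luminescence. Substrate sits at Km (100uM); enzyme is 20nM. Values are scaled to 57 uM furafylline as maximal inhibition.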

Assay [3] can be described thus: Stat Signaling Pathway (AID 446; active means well fitted curve in either direction with a large enough effect, not every such curve was filed as active;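 further: ME-180 cervical cancer cells given 40 pM IL-6 alongside compound; SIE-controlled beta-lactamase reporter measured as 460/530 nm FRET emission ratio; on the % scale 0 is the no-effect control and ±100 the full control effect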). The following applies: ME-180 SIE beta-lactamase reporter, IL-6 stimulated, 5 h; at 7.69 µM (top of the series) unless noted. In outline: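 Compound effects on IL-6-induced STAT reporter activity were measured in ME-180 cells. After overnight culture, cells were co-treated with 40 pM IL-6 for 5 hrs before beta-lactamase substrate loading at room temperature.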

Assay [4] has as its target Glucocorticoid receptor (Homo sapiens) (UniProt P04150). Description: GR-GFP Redistribution (AID 450;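 active means compounds whose dose series gives a full or clear partial fitted curve of increased nuclear translocation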; further: potency means the concentration at half of the fitted maximal effect). As to conditions: U2OS GR-GFP nuclear translocation, laser cytometry, 2 h.
Assay [5] shares this target. The experiment in a line: GR-EFC Redistribution (AID 451; calls by dose curve; further: potency means the concentration at half of the fitted maximal effect). As to conditions: CHO-K1 GR-EFC translocation, beta-gal luminescence, 2 h. Summed up: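 CHO-K1 cells stably expressing nuclear-localized β-gal enzyme acceptor and GR fused C-terminally to the enzyme donor fragment; ligand-driven nuclear translocation restores β-gal by complementation. Compounds titrated up to 46 uM final, 2 h at 37 °C; luminescence read.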

Assay [6] addresses Mitogen-activated protein kinase 10 (Mus musculus) (UniProt Q61831). The experiment in a line: JNK3 AlphaScreen Assay (AID 530; active means well fitted curve in either direction with a large enough effect, not every such curve was filed as active;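 further: kinase came from lysate of stimulated human HepG2 cells; signal reports phosphorylation of biotinylated GST-cJun 1-79 at Ser73 with 10 µM ATP; on the % scale 0 is the no-effect control and ±100 the full control effect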). In outline:
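Phosphorylation of biotinylated GST-cJun(1-79) at Ser73 is measured by AlphaScreen proximity luminescence. Enzyme is JNK3 in HepG2 lysates activated with interleukin-1beta and tumor necrosis factor alpha; ATP is 10 uM final.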
For orientation: Bead proximity is the source of the signal in Alpha formats.

Assay [7] can be described thus: Primary qHTS for small molecule stabilizers of the endoplasmic reticulum resident proteome: Secreted ER Calcium Modulated Protein (SERCaMP) assay (AID 1508630). Further: on the % scale 0 is the no-effect control and ±100 the full control effect. Summed up:
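The SH-SY5Y reporter protocol was run at 3 concentrations up to 38.3 uM (primary) or 11 concentrations (follow-up): 16 h compound, 100 nM thapsigargin for 4 h, then extracellular luciferase luminescence.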

For assay [8], the target named is Rap guanine nucleotide exchange factor 3 (Homo sapiens) (UniProt O95398). Description: Confirmatory qHTS for antagonist of cAMP-regulated guanine nucleotide exchange factor 3 (EPAC1) (AID 1645880).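 Further: plate controls were DMSO only for no effect and full effect of the ATA control for full effect; nearly all actives have a fitted effect of over 55% in size.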 In outline: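 Released BODIPY-GDP fluoresces less than Rap1-bound BODIPY-GDP; the signal is followed at 480/540 nm at 5-min intervals over 30 min, after 5 min at room temperature. Reactions contain 100 nM EPAC1, 250 nM RAP1B-BODIPY-GDP and 50 uM GDP; results are normalized to ATA and DMSO.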
Rap guanine nucleotide exchange factor 3 (Homo sapiens), sequence (O95398 whole entry, looked up): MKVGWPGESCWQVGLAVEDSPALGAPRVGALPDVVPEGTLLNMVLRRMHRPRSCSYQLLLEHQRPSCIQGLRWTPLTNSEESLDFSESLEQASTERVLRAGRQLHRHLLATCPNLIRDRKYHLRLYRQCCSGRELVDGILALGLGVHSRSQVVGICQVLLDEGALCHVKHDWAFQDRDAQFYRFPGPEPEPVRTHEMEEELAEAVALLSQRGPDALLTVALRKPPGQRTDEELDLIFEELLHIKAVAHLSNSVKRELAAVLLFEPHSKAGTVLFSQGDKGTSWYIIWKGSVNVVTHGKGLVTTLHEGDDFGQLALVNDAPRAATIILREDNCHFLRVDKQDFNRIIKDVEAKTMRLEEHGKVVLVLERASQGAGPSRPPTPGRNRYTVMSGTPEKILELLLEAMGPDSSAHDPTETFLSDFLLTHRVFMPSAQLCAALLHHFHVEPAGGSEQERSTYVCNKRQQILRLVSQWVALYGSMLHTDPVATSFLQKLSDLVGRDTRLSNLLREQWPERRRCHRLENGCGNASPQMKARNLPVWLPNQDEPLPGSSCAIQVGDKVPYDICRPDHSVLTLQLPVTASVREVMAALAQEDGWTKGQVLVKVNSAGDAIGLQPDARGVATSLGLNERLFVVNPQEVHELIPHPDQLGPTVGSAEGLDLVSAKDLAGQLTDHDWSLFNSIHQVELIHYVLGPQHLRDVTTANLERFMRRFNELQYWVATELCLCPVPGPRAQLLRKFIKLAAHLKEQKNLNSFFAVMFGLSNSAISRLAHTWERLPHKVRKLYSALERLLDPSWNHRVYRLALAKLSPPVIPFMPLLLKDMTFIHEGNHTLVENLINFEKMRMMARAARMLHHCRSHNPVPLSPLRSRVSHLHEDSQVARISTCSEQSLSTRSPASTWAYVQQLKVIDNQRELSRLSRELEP
On the technique in general: qHTS replaces the single test concentration by a dilution series.

Assay [9] has the same target. The experiment in a line: Confirmatory qHTS for agonist of cAMP-regulated guanine nucleotide exchange factor 3 (EPAC1) (AID 1645881). Further: nearly all actives have a fitted effect of over 75% in size. Further: potency means the concentration at half of the fitted maximal effect.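 On activation: EPAC1 catalysed release of BODIPY-GDP from Rap1B seen as fluorescence loss; 100% = effect of cAMP agonist control.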
The target of assay [10] is Rap guanine nucleotide exchange factor 4 (Homo sapiens) (UniProt Q8WZA2). The experiment in a line: Confirmatory qHTS for antagonist of cAMP-regulated guanine nucleotide exchange factor 4 (EPAC2) (AID 1645885). Further: nearly all actives have a fitted effect of over 25% in size. Further: potency means the concentration at half of the fitted maximal effect.
Rap guanine nucleotide exchange factor 4 (Homo sapiens), sequence (Q8WZA2 whole entry, looked up): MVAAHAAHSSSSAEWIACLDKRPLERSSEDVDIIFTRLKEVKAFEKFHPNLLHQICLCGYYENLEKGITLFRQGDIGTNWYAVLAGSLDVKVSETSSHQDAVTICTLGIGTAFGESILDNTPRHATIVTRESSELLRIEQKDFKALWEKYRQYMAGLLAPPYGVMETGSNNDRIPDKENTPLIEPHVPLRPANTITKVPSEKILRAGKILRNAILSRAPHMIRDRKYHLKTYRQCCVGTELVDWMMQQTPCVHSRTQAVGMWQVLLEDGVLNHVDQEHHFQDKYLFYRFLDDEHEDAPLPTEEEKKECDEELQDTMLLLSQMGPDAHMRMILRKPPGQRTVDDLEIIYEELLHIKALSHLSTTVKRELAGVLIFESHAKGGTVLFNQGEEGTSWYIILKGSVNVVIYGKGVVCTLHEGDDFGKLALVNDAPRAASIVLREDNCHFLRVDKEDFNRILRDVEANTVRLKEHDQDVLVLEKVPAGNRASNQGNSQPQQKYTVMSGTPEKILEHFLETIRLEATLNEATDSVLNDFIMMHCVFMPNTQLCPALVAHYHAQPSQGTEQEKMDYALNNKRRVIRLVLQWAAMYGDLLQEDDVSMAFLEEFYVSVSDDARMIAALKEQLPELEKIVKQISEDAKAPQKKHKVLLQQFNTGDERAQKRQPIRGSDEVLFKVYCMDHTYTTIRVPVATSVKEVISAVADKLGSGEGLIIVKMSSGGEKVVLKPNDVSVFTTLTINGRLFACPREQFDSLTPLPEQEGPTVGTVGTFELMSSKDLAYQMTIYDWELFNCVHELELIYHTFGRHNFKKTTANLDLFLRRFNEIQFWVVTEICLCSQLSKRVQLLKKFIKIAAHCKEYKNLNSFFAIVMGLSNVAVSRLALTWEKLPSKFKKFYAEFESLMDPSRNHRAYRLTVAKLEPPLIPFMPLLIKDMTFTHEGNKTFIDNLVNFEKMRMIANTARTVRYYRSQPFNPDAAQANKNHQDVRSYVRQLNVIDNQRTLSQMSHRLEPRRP
A short description of assay [11]: AP1 Signaling Pathway (AID 357; active means well fitted curve in either direction with a large enough effect, not every such curve was filed as active;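 further: ME-180 reporter cells stimulated with EGF at its EC50 level; on the % scale 0 is the no-effect control and ±100 the full control effect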). The following applies: ME-180 (cervical carcinoma) AP-1-bla reporter, EGF-induced, beta-lactamase ratio, 5 h; at 7.69 µM (top of the series) unless noted. Summed up: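 Beta-lactamase reporter under AP-1 response element, ME-180 background. Stimulus: EC50 EGF. Compound exposure 5 h, 37 °C. Detection: CCF4, 2.5 h RT, 460/530 nm. Values: AC50 from titration.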

The nature of assay [12]: NFAT Signaling Pathway (AID 444; active means well fitted curve in either direction with a large enough effect, not every such curve was filed as active). As to conditions: Jurkat NFAT-bla M1, carbachol, beta-lactamase ratio, 5 h; at 7.69 µM (top of the series) unless noted. In outline: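 Jurkat cells carrying an NFAT-driven β-lactamase reporter and co-transfected muscarinic M1 receptor were treated with compound plus carbachol (1 uM final, an EC50 level) for 5 h at 37 °C. CCF4 loading followed for 1 h at RT; 460/530 nm ratio gave %activity.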

The target in assay [13] is 3',5'-cyclic-AMP phosphodiesterase 4B (Homo sapiens) (UniProt Q07343). The experiment in a line: qHTS Assay for Inhibitors of PDE-IV (AID 607; active means well fitted activation curve with a large enough effect in the main read-out, with a control signal flat, not every such curve was filed as active; further: % of control where 0% means no effect). In outline:
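ACTOne HEK293 cells carry a modified cAMP-gated CNG channel and express endogenous PDE4; plated 1000 cells/well, compounds up to 22.9 uM final. Membrane-potential dye fluorescence (ex 535/em 590) was read; parental cells received 10 uM forskolin + 100 uM RO 20-1724.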

The target of assay [14] is Cytochrome P450 3A4 (Homo sapiens) (UniProt P08684). The experiment in a line: qHTS Assay for Activators of Cytochrome P450 3A4 (AID 885). Further: nearly all actives have a fitted effect of over 65% in size. In outline:
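CYP3A4 activity: Luciferin-PPXE O-dealkylation, 25uM substrate, 200mM KPO4, RT throughout. Read-out is luciferase luminescence; higher values reflect activation.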

The target of assay [15] is Dual specificity protein kinase CLK4 (Homo sapiens) (UniProt Q9HAZ1). Description: qHTS Assay for Inhibitors of CDC-like Kinase 4 (ADP-FP Assay) (AID 1795).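 Further: recombinant human CLK4 phosphorylating RS repeat peptide at 1 µM ATP; on the % scale 0 is the no-effect control and ±100 the full control effect; nearly all actives have a fitted effect of over 60% in size.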 Summed up: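 Inhibition of ADP formation by 6.25 nM Clk4 is measured using 1 uM ATP and 100 uM RS repeat peptide over one hour. Produced ADP displaces a fluorescent tracer from antibody, lowering polarization.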
Dual specificity protein kinase CLK4 (Homo sapiens), sequence (Q9HAZ1 whole entry, looked up): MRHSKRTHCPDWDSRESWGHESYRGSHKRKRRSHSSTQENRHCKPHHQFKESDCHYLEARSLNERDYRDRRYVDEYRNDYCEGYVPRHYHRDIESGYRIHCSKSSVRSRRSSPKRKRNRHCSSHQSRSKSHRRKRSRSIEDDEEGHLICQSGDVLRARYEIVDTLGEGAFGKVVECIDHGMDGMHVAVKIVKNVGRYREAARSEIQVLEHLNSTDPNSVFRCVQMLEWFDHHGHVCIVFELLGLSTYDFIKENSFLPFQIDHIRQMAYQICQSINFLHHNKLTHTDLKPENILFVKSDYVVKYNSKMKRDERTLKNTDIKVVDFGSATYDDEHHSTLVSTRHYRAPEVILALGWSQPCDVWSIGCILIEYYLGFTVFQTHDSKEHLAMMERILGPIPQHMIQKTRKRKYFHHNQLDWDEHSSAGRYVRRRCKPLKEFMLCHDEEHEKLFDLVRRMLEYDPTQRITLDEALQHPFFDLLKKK
For assay [16], the target named is Ubiquitin carboxyl-terminal hydrolase 1 (Homo sapiens) (UniProt O94782). The experiment in a line: Inhibitors of USP1/UAF1: Pilot qHTS (AID 504865). Further: nearly all actives have a fitted effect of over 35% in size. Further: potency means the concentration at half of the fitted maximal effect. In outline: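 Kinetic fluorescence assay: 1nM USP1/UAF1, 15 min compound preincubation, then 150nM Ub-Rho; 480/540 nm.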
Ubiquitin carboxyl-terminal hydrolase 1 (Homo sapiens), sequence (O94782 whole entry, looked up): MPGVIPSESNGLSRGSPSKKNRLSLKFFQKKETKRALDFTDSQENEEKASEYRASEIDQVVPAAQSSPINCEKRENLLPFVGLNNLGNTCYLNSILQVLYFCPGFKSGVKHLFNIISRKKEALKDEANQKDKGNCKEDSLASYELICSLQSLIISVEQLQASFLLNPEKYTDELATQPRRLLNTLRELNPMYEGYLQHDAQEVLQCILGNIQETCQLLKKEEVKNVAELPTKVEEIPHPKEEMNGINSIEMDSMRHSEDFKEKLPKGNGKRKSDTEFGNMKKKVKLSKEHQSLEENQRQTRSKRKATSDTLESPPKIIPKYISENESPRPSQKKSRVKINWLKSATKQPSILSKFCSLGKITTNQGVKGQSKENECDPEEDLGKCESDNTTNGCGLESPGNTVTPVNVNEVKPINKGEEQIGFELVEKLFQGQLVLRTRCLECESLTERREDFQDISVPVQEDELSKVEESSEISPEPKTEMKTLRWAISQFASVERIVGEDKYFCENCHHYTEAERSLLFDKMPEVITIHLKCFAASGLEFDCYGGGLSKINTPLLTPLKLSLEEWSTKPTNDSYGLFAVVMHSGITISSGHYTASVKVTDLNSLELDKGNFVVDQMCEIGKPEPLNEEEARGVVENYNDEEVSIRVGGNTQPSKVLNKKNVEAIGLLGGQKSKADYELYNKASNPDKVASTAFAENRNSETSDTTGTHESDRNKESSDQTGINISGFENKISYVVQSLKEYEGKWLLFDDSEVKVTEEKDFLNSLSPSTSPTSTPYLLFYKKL
For assay [17], the target named is Dual specificity protein kinase CLK4 (Homo sapiens) (UniProt Q9HAZ1). The experiment in a line: qHTS Assay for Inhibitors of CDC-like Kinase 4 (Kinase-Glo Assay) (AID 1770). Further: on the % scale 0 is the no-effect control and ±100 the full control effect; nearly all actives have a fitted effect of over 65% in size. In outline:
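Inhibition was judged from remaining ATP, measured by Ultra-Glo luciferase bioluminescence after Clk4 (25 nM) had acted on RS peptide at 1 uM ATP for 4.5 hours, room temperature.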

For assay [18], the target named is Rap guanine nucleotide exchange factor 4 (Homo sapiens) (UniProt Q8WZA2). Description: Confirmatory qHTS for agonist of cAMP-regulated guanine nucleotide exchange factor 4 (EPAC2) (AID 1645884).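 Further: nucleotide exchange releases bodipy-GDP from Rap1 and this lowers its fluorescence; on the % scale 0 is the no-effect control and ±100 the full control effect; nearly all actives have a fitted effect of over 65% in size.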

Unmarked numbers belong to inactive results. Results filed as inconclusive are left out. Active and inactive are the calls of the source. Unless noted, the call rests on the fitted dose curve; in most records, active means well fitted curve in the direction sought with a large enough effect; inconclusive means small, poorly fitted or top-dose-only effect, or another doubt; inactive means no such curve, though single readings can be large; an effect the other way counts as inactive or inconclusive. A value given as a limit tells only on which side of the number the result lay.

3',5'-cyclic-AMP phosphodiesterase 4B (Homo sapiens), sequence (Q07343 whole entry, looked up): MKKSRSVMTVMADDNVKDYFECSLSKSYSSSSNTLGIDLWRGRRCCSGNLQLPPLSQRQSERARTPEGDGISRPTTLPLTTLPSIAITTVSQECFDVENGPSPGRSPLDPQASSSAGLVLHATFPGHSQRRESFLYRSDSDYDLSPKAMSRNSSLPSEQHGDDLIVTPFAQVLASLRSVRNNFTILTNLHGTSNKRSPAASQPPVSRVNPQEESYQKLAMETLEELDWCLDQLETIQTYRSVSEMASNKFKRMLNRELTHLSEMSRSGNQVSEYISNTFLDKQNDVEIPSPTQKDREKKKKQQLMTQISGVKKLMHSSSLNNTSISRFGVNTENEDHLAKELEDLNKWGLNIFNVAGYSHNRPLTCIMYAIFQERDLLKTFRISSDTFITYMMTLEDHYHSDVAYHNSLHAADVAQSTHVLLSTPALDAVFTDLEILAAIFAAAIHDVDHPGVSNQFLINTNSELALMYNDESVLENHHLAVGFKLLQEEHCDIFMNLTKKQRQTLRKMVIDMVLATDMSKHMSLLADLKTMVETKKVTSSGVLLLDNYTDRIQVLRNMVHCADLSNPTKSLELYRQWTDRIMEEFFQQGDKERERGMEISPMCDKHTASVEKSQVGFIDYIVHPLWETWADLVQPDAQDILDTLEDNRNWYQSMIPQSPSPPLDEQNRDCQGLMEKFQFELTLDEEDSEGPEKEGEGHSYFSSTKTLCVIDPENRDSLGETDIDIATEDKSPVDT
Lysosomal acid glucosylceramidase (Homo sapiens), sequence (P04062 whole entry, looked up): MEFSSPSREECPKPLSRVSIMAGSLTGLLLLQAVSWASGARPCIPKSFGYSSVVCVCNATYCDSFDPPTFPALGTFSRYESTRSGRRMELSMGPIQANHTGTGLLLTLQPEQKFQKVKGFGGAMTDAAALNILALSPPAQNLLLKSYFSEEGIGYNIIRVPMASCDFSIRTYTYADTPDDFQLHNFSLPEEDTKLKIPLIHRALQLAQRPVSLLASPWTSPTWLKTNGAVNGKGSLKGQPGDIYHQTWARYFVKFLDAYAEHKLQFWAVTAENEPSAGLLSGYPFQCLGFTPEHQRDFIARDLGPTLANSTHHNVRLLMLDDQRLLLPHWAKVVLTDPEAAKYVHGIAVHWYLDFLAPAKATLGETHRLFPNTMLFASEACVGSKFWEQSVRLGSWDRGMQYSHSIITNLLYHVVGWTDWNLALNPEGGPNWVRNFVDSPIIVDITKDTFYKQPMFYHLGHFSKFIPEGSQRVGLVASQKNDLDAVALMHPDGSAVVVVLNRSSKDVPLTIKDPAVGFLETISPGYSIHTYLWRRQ
Cytochrome P450 1A2 (Homo sapiens), sequence (P05177 whole entry, looked up): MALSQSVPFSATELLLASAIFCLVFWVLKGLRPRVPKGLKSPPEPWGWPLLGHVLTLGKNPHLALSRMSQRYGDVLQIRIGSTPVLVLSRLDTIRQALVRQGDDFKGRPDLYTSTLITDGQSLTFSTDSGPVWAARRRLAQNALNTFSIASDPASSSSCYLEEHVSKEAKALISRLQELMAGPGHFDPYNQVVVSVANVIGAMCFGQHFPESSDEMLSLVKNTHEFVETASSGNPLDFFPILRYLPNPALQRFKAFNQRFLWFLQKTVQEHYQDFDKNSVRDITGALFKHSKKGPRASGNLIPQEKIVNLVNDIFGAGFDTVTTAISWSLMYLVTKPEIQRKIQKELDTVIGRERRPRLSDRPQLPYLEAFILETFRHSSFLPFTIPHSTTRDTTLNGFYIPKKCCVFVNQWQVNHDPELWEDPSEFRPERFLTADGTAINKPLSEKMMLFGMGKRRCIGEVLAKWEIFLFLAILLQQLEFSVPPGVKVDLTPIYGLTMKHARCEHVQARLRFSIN

Consider `COc1ccccc1CNc1nc(-c2cccc(C#N)c2)nc2ccccc12`, for which the Potency in assay [1] was > 11.4 µM; in assay [2], 1.26 µM (active); in assay [4] it was > 46 µM; in [5], > 46 µM. The activity, negative = inhibition in [3] was -22%. Further, the Potency entry in assay [6], in assay [8], in assay [9] and in [10] was “inactive” in each case. Also, the outcome in assay [7] was inactive.
In the case of `COc1cccc(Nc2ncc3nc(-c4cccs4)c(=O)n(-c4ccccc4)c3n2)c1`, the values for the activity change, negative = inhibition in assay [11] and in [12] were -24.2% and -15.6%, respectively. The Potency in [2] is 3.16 µM (active); in assay [5], > 46 µM; in [16], 35.5 µM (active); in [9], 70.6 µM (active). Besides, in assay [3], the activity, negative = inhibition is 3.1%. In addition, the Potency entry in assay [6], in [13], in assay [14], in assay [15], in assay [8] and in assay [10] was “inactive” each time. Moreover, in [7], the result was inactive.
As for `O=c1c(-c2cccs2)nc2cnc(N3CCOCC3)nc2n1CCc1ccccc1`, the Potency was > 11.4 µM in [1], > 9.22 µM in [4] and > 46 µM in assay [5]. The values for the activity change, negative = inhibition in [11] and in [12] were 13.2% and 19.8%, respectively. In assay [3], the activity, negative = inhibition is 18.4%. Besides, the Potency entry in [14], in assay [17], in assay [15], in assay [16], in [8] and in assay [10] was “inactive” in each case. The outcome in [7] was inactive.
`Cc1nc2cnc(Oc3cccc(Cl)c3)nc2n(C2CC2)c1=O`: the Potency in assay [1] was > 11.4 µM; in assay [2], 6.31 µM (active); in [4], > 9.22 µM; in assay [5], > 46 µM. Also, the values for the activity change, negative = inhibition in assay [11] and in assay [12] were -22.3% and -5.3%, respectively. Moreover, in assay [3], the activity, negative = inhibition is -13.7%. Moreover, the Potency result in [6], in assay [13], in assay [17], in assay [15] and in [16] was “inactive” throughout. For the same compound, the result in assay [7] was inactive.
On to `COc1ccc(-n2c(=O)c(-c3ccc(F)cc3)nc3cncnc32)cc1`, for which the Potency is > 11.4 µM in assay [1], > 9.22 µM in [4] and > 46 µM in assay [5]. Besides, the activity change, negative = inhibition in assay [11] is 7.36%; in assay [12], -20%. Moreover, the Potency result in [2], in assay [6], in [13], in assay [17], in assay [15] and in [16] was “inactive” throughout. The activity, negative = inhibition in assay [3] is 6.09%. Further, the outcome in [7] was inactive.
Regarding `COCCNc1ccnc(-c2ccccc2C)n1`, the Potency in assay [1] was > 11.4 µM; in assay [2], 12.6 µM (active); in [4], > 46 µM; in assay [5] it was > 46 µM. For the same compound, the activity change, negative = inhibition is -9.97% in assay [11] and 3.48% in assay [12]. Further, the activity, negative = inhibition in assay [3] was 15.6%. Besides, the Potency result in [6], in assay [13], in assay [17], in assay [15] and in assay [16] was “inactive” throughout. Also, the outcome in [7] was inactive.
As to `COc1ccc(C(=O)N2CCC3(CCN(Cc4cc(C(F)(F)F)cc(C(F)(F)F)c4)CC3)CC2)cc1`, the Potency was > 11.4 µM in [1], > 46 µM in assay [5] and 35 µM (active) in assay [10]. For the same compound, the activity change, negative = inhibition in [11] is 7.47%; in assay [12], 19.2%. The Potency entry in assay [2], in [6], in [13], in assay [14], in assay [9] and in [18] was “inactive” throughout. Also, the activity, negative = inhibition in assay [3] was -6.24%. Besides, the result in assay [7] was inactive.
Turning to `O=C(CCCCCN1C(=O)c2cccc3cccc(c23)C1=O)NO`, the result in assay [7] was inactive.
